This note sets out measurements from PubChem BioAssay.

Test [1] can be described thus: inhibitors of TNFa-induced NFkB p65 translocation, primary screen, imaging, HUVEC, MLSMR starter and 10KST1 sets (AID 438).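 Also: compound added about 3h40 before a 20 min TNFalpha stimulation.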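 As to inhibition: signal is the nuclear over cytoplasmic p65 intensity ratio per well.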 As to conditions: HUVEC TNFa-induced p65 nuclear translocation; cell count: measured here: nuclei count (cytotoxicity indicator), at 2.08 µM; inhibition: at 2 µM, stronger effect = higher value, 0% TNFa-plus-vehicle, 100% no-TNFa wells.
The nature of test [2]: inhibitors of mutant huntingtin aggregation, primary screen, imaging, exon1htt(103Q)mCFP cells, high-content imaging (AID 483;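 active = visual image review flags a hit and inhibition of aggregation exceeds 20%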;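 also: compound exposure lasted 3 days before fixation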;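 as to nuclei count: percent of the per-plate median nuclei count of sample wells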). As to conditions: exon1htt(103Q)mCFP cell line, aggregate imaging, at 2 µM; inhibition of aggregation: stronger effect = higher value; nuclei count: measured here: cell count, toxicity.
Test [3] can be described thus: inhibitors of E-selectin induction by TNFa, primary screen, imaging, HUVEC, immunofluorescence, MLSMR starter and 10KST1 sets (AID 487;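 active = visually confirmed hit in the image check and inhibition above 20%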;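 as to inhibition: signal is fraction of cell area covered by stained E-selectin grains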;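 as to nuclei count: 100% = median nuclei count of all wells on the same plate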). As to conditions: HUVEC TNFalpha-induced E-selectin immunofluorescence imaging, at 2 µM; inhibition: stronger effect = higher value; nuclei count: measured here: cell number, toxicity.
The target in test [4] is Voltage-gated potassium channel subunit beta-2 (Rattus norvegicus) (UniProt P62483). In words: KvBeta enzyme negative modulators, primary screen, biochemical, NADPH fluorescence (AID 622;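 active = fluorescence slope higher than the sample average by over 3 SD, cut at about -0.22 in these data, passing the limit was not always enough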;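 also: slope of raw intensity against log time taken from 70 to 1610 s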). As to conditions: recombinant KvBeta, 4-cyanobenzaldehyde reduction, at 10 µM, stronger effect = higher value.
Test [5] shares this target. In words: KvBeta positive modulators, primary screen, biochemical, NADPH fluorescence (AID 623;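 active = NADPH fluorescence slope more negative than the mean of all samples by about 3 SD, 99.7% confidence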;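 also: fluorescence intensity change per second fitted from 20 to 320 s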). As to conditions: Recombinant KvBeta, NADPH fluorescence decrease slope, 10 min; at 10 µM; stronger effect = lower value.
Test [6] deals with Alpha-2C adrenergic receptor (Homo sapiens) (UniProt P18825). The test can be described thus: modulators of alpha2C/GIRK thallium flux, primary screen, cell-based, HEK293 alpha2C/GIRK1/2 (AID 624;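 active = fluorescence slope after compound addition differing from the mean of all screened samples at 99.7% confidence, in either direction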;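 also: slope of fluorescence ratio to pre-addition baseline per second over 15 to 24 s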). As to conditions: thallium flux BTC fluorescence, at 10 µM, actives lie on both sides.
Test [7] in a line: inhibitors of Sendai virus-induced IRF3 signaling, primary screen, TLR/RLR signaling modifier project, cell-based, Sendai virus stimulus, luciferase, 10K MLSCN set (AID 602276;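 active = inhibition at or above 50% at 10 µM; inactive = inhibition below 50%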;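 also: firefly luciferase from ISG56 promoter only with Renilla not read in this screen; 0% = Sendai virus plus DMSO and 100% = medium plus DMSO without virus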). As to conditions: HEK293 RL24 IRF3 luciferase reporter, at 10 µM, stronger effect = higher value. (In general: In a reporter assay the amount or activity of a reporter protein is the signal.)
A short description of test [8]: inhibitors of poly I:C-induced TLR3 signaling, primary screen, cell-based, poly I:C stimulus, luciferase, 10K MLSCN set (AID 602277;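 active = inhibition of the reporter signal at or above 50%; inactive = inhibition below 50%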). As to conditions: HEK293-TLR3 RL24 IRF3 luciferase reporter, at 10 µM, stronger effect = higher value.

The source made the active and inactive calls.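 The calls were made as follows, unless noted: active = inhibition above 20% together with a positive visual image hit; inconclusive = visual image hit but inhibition not above 20%; inactive = no visual image hit.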

Sequence of Alpha-2C adrenergic receptor (Homo sapiens) (P18825 whole entry, looked up): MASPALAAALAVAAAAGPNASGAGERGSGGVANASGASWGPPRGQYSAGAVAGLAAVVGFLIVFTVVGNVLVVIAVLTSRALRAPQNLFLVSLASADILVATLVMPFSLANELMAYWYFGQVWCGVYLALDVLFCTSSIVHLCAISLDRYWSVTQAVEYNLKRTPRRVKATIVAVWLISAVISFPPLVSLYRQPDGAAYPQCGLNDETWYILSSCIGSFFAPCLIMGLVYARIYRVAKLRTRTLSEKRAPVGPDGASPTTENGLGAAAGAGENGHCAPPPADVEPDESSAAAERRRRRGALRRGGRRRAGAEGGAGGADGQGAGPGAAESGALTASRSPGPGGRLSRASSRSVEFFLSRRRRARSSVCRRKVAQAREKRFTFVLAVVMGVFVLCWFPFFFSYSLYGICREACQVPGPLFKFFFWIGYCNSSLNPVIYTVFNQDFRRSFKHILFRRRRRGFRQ
Sequence of Voltage-gated potassium channel subunit beta-2 (Rattus norvegicus) (P62483 whole entry, looked up): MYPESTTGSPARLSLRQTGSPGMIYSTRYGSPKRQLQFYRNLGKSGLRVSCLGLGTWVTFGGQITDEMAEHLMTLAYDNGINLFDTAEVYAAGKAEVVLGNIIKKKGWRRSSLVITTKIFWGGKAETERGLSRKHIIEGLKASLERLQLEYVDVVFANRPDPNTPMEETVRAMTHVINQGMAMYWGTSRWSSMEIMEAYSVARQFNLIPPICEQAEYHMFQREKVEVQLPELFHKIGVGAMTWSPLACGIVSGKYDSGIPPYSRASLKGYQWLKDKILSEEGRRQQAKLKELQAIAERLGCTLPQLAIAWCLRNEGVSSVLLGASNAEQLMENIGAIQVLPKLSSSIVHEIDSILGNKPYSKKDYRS

What is called inhibition is the drop in the measured response relative to a control, in per cent. On to `CCN(CC)CCN1C(=O)C(O)=C(C(=O)c2cccs2)C1c1ccc(C)o1` (centres undefined), for which the cell count in test [1] was determined as 343. Moreover, the inhibition in test [1] was 12.4% (inactive); in test [3] it was -153% (inactive); in test [7] it was 2.4% (inactive); in test [8], -5.17% (inactive). The inhibition of aggregation in test [2] is -10.4% (inactive). For the same compound, the figures for the nuclei count in test [2] and in test [3] were 91.9% and 111%, respectively. Also, the fluorescence slope in test [4] was -0.411 (inactive). Also, in test [5], the NADPH fluorescence slope is -3.6e-05 (inactive). In test [6], the slope is 0.00478 (inactive).

Take `Cn1c(Cl)nc2ccccc21`: in test [1], the cell count amounted to 467. Besides, the inhibition is 3.8% (inactive) in test [1], 45.8% (inactive) in test [3], 19.3% (inactive) in test [7] and 51% (active) in test [8]. For the same compound, in test [2], the inhibition of aggregation was 12.8% (inactive). For the same compound, the nuclei count in test [2] was 93.2%; in test [3], 93.3%. Also, the fluorescence slope in test [4] is -0.514 (inactive). Further, the NADPH fluorescence slope in test [5] is -5.9e-05 (inactive). Further, the slope in test [6] is 0.00423 (inactive).

Take `O=c1c2ccccc2nnn1CSc1nnc2sc3ccccc3n12`: the cell count in test [1] came out at 558. For the same compound, the inhibition in test [1] was -14.2% (inactive); in test [3], -56% (inactive); in test [7] it was 49% (inactive); in test [8] it was 42.1% (inactive). Besides, the inhibition of aggregation in test [2] is -28.8% (inactive). Besides, the nuclei count came out at 109% in test [2] and 111% in test [3]. Besides, the fluorescence slope in test [4] was -0.521 (inactive). For the same compound, in test [5], the NADPH fluorescence slope is -4.5e-05 (inactive). Also, the slope in test [6] is 0.00436 (inactive).

For the compound `Cc1cc(C)c2c(C)nn(C3CCCCC3)c2n1`, the cell count in test [1] was determined as 318. The inhibition in test [1] was 1.7% (inactive); in test [3], 33.7% (inactive); in test [7], -18.5% (inactive); in test [8], -5.34% (inactive). For the same compound, in test [2], the inhibition of aggregation was 27.2% (inactive). Moreover, the nuclei count in test [2] was 79.1%; in test [3], 86.7%. In addition, the fluorescence slope in test [4] is -0.514 (inactive). In addition, in test [5], the NADPH fluorescence slope was 1.4e-05 (inactive). In test [6], the slope was 0.00644 (inactive).

As to `CC(=O)N(C(C)=O)c1c(C#N)c(C)n(-c2ccccc2)c1C(=O)c1ccccc1`, in test [1], the cell count was 430. Moreover, the inhibition in test [1] was 8.5% (inactive); in test [3], 24.1% (inactive); in test [7], 27% (inactive); in test [8] it was 26.6% (inactive). In addition, the inhibition of aggregation in test [2] is 4.6% (inactive). In addition, the nuclei count in test [2] is 102%; in test [3], 110%. Besides, the fluorescence slope in test [4] was -0.503 (inactive). Besides, the NADPH fluorescence slope in test [5] was -3.8e-05 (inactive). The slope in test [6] is 0.00413 (inactive).

As for `CS(=O)(=O)N(CC(=O)NCc1ccncc1)Cc1ccc(Cl)cc1`, the cell count in test [1] turned out to be 614. For the same compound, the inhibition in test [1] is 8.7% (inactive); in test [3], -83.3% (inactive); in test [7] it was 17.3% (inactive); in test [8], 18% (inactive). Also, in test [2], the inhibition of aggregation was -13.4% (inactive). The nuclei count in test [2] amounted to 107%; in test [3] it was 121%. Moreover, the fluorescence slope in test [4] was -0.471 (inactive). In test [5], the NADPH fluorescence slope is -1.2e-06 (inactive). The slope in test [6] is 0.00437 (inactive).

As to `CC(C)N(C(=O)CSc1nnc(NC(=O)C2CCC2)s1)C(C)C`, in test [1], the cell count was determined as 599. The inhibition in test [1] was -0.6% (inactive); in test [3], -108% (inactive); in test [7], 17.8% (inactive); in test [8] it was 25.1% (inactive). For the same compound, the inhibition of aggregation in test [2] is -7.3% (inactive). Besides, the nuclei count in test [2] was determined as 86.3%; in test [3] it was 110%. In addition, the fluorescence slope in test [4] was -0.466 (inactive). Moreover, in test [5], the NADPH fluorescence slope is 2.4e-05 (inactive). Moreover, the slope in test [6] is 0.00479 (inactive).

As for `CCS(=O)(=O)N1CCCC(C(=O)NCc2cccc(OC)c2)C1` (centres undefined), the cell count in test [1] was determined as 722. The inhibition in test [1] is -5.5% (inactive); in test [3], -66.4% (inactive); in test [7], -3.96% (inactive); in test [8], 3.19% (inactive). Besides, the inhibition of aggregation in test [2] was -59.8% (inactive). Moreover, the nuclei count was determined as 105% in test [2] and 116% in test [3]. In test [4], the fluorescence slope is -0.617 (inactive). Besides, the NADPH fluorescence slope in test [5] was -1.9e-05 (inactive). Besides, the slope in test [6] was 0.00403 (inactive).

As to `CCC1CCCCN1CCCNC(=O)CC1Oc2ccc(C)cc2NC1=O` (centres undefined), in test [1], the cell count was 810. Moreover, the inhibition in test [1] is -1.8% (inactive); in test [3], -71% (inactive); in test [7] it was 5.08% (inactive); in test [8], 29.6% (inactive). Moreover, the inhibition of aggregation in test [2] was 13.7% (inactive). Further, the nuclei count worked out at 105% in test [2] and 107% in test [3]. Moreover, the fluorescence slope in test [4] is -0.499 (inactive). Also, the NADPH fluorescence slope in test [5] is -3.5e-05 (inactive). Moreover, the slope in test [6] was 0.00565 (inactive).

For the compound `O=C(CCc1nc2ccccc2[nH]1)Nc1ccc2c(c1)OCO2`, the cell count in test [1] is 310. The inhibition in test [1] is -9.6% (inactive); in test [3] it was -68.2% (inactive); in test [7], -10.7% (inactive); in test [8], -26.2% (inactive). The inhibition of aggregation in test [2] is 23.8% (inactive). The nuclei count in test [2] and in test [3] was 111% throughout. For the same compound, in test [4], the fluorescence slope is -0.347 (inactive). Moreover, the NADPH fluorescence slope in test [5] is 1.4e-05 (inactive). Also, in test [6], the slope is 0.00426 (inactive).

As for `CCOC(=O)Cn1c(CCC(=O)O)ccc1-c1ccc(F)cc1`, the cell count in test [1] stood at 584. Further, the inhibition in test [1] is -5% (inactive); in test [3], -54.4% (inactive); in test [7] it was 15.5% (inactive); in test [8], 39.4% (inactive). In addition, the inhibition of aggregation in test [2] is -12.4% (inactive). Moreover, the nuclei count was 98.2% in test [2] and 97.7% in test [3]. Further, in test [4], the fluorescence slope was -0.548 (inactive). In addition, in test [5], the NADPH fluorescence slope was -2.7e-05 (inactive). Besides, in test [6], the slope was 0.00704 (inactive).

As for `N#Cc1cc2ccccc2nc1SCC(=O)Nc1ccccc1N1CCOCC1`, the cell count in test [1] is 448. Further, the inhibition in test [1] is 13.7% (inactive); in test [3], -12.8% (inactive); in test [7], 9.6% (inactive); in test [8], 9.63% (inactive). Also, the inhibition of aggregation in test [2] is 8.2% (inactive). The nuclei count in test [2] was found to be 100%; in test [3], 106%. Moreover, the fluorescence slope in test [4] is -0.481 (inactive). The NADPH fluorescence slope in test [5] was -2.6e-05 (inactive). Moreover, the slope in test [6] was 0.00662 (inactive).

As to `CCCNS(=O)(=O)c1ccc(C(=O)NCC2CCCO2)cc1` (centres undefined), the cell count in test [1] was 482. In addition, the inhibition was 2.6% (inactive) in test [1], -95.5% (inactive) in test [3], 10.8% (inactive) in test [7] and 20.7% (inactive) in test [8]. The inhibition of aggregation in test [2] is -16.7% (inactive). For the same compound, the nuclei count in test [2] and in test [3] was 114% in each case. For the same compound, in test [4], the fluorescence slope is -0.529 (inactive). Also, in test [5], the NADPH fluorescence slope is -4.9e-05 (inactive). In addition, the slope in test [6] was 0.00794 (inactive).

For the compound `Cc1ccccc1-n1c(Cn2c(=O)sc3ccccc32)nnc1SCC(=O)N1CCCC1`, in test [1], the cell count came out at 652. Besides, the inhibition in test [1] is 8.7% (inactive); in test [3], -36.1% (inactive); in test [7] it was 12.7% (inactive); in test [8], 10.7% (inactive). The inhibition of aggregation in test [2] is 13.1% (inactive). The nuclei count in test [2] is 112%; in test [3] it was 120%. The fluorescence slope in test [4] was -0.547 (inactive). The NADPH fluorescence slope in test [5] is -3.9e-05 (inactive). Moreover, in test [6], the slope is 0.00766 (inactive).
